Hits are enriched below; roughly 3% of the tested compounds scored in any of these assays.
BCR signal inh = chronic active BCR signaling inhibition; ABC-DLBCL IkBa-CBG/CBR reporter, luminescence ratio, 4 h; Potency, µM (highest dose often 46.1 µM), for the others: top-dose activity change, negative = inhibition, hits mostly inhibitors; hit rate 0.05% among 340,000; AID 493014; active means well fitted inhibition curve with a large enough effect in the signal ratio, with a control signal flat, not every such curve was filed as active; inconclusive means small, poorly fitted or top-dose-only effect, or effect the other way, or a change in a side signal; the % refers to the signal ratio;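 further: potency means the concentration at half of the fitted maximal effect; plate controls were basal doxycycline-induced cells for no effect and cells given 10 µM MG132 for full effect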
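Concentration-response series (up to 46 uM) were applied to TMD8 dual-reporter cells for 4 h at 37C with doxycycline. Green/red ratio, after filter-overlap correction, defined %Activity; red signal alone was normalised to basal cells and zero luminescence.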
KCNH2 WT inh = inhibitors of human wildtype KCNH2 potassium channel; Q12809; U2OS, BacMam KCNH2, thallium flux FluxOr; hits give low values; activity change, % at 1.84 µM; hit rate 0.37% among 340,000;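 active means maximum activity change below -70%; inconclusive means maximum activity change between -70% and -50%; inactive means maximum activity change above -50%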; further: on the % scale 0 is the no-effect control and ±100 the full control effect
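U2OS cells were transduced with wild-type KCNH2 virus (2.03 x 10^8 / mL) for 4 h at room temperature, then cultured overnight at 37 C. Thallium flux was read with FluxOr dye. Rate constants were normalized to DMSO controls.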
ALOX12 inh = inhibitors of human 12S-lipoxygenase ALOX12; P18054; purified 12hLO, xylenol orange hydroperoxide absorbance; Potency, µM (doses to about 108 µM), inactives show at the highest dose activity change, negative = inhibition, hits mostly inhibitors; hit rate 1.1% among 580,000; AID 1671190; active means well fitted inhibition curve with a large enough effect; inconclusive means small, poorly fitted or top-dose-only effect, or another doubt; inactive means no such curve, though single readings can be large or run the other way; further: potency means the concentration at half of the fitted maximal effect; on the % scale 0 is the no-effect control and ±100 the full control effect
Target sequence (P18054 whole entry, looked up): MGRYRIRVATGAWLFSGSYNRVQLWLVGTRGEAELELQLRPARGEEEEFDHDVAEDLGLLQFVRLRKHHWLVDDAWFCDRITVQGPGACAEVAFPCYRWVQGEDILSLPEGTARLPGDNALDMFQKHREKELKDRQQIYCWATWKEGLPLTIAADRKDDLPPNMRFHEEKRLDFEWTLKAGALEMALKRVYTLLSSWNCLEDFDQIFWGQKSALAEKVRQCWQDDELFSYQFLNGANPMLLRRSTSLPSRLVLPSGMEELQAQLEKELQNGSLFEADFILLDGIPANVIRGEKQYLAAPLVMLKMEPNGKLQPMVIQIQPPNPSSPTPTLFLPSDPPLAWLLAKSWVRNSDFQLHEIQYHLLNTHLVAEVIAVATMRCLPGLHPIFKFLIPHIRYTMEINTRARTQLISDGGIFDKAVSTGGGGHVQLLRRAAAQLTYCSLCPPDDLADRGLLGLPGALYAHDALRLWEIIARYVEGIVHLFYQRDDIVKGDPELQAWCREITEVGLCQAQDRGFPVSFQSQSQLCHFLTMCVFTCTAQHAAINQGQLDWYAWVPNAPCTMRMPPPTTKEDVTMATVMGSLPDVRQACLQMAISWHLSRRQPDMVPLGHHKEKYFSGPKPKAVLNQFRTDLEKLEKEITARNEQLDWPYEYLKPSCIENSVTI
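Purified human 12hLO (150 nM final) in 25 mM Hepes, 0.01% Triton X-100, pH 7.0 was preincubated 15 min at room temperature with compound. Then 40 uM arachidonic acid was added, 30 min. Hydroperoxide was read by Fe-XO absorbance ratio 573/405 nm.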
ClpP mod = qHTS Assay for Activators of ClpP; Potency, µM (highest dose often 57.5 µM), without a hit: at the top dose activity change, negative = active; purified B. subtilis ClpP, FRET peptide cleavage, 20 min; ATP-dependent Clp protease proteolytic subunit (Bacillus subtilis (strain 168)), P80244; hit rate 1.9% among 340,000; active means well fitted falling curve with a large enough effect; inconclusive means small, poorly fitted or top-dose-only effect; inactive means no such curve, though single readings can be large or run the other way; further: potency means the concentration at half of the fitted maximal effect; the source files actives as falling curves though it sought activators and does not explain the sign; nearly all actives have a fitted effect of over 65% in size
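ClpP 10 microg/mL final, pH 8 Tris/KCl buffer with BSA, glycerol, Tween-20; compound pinned in; FRET-FV substrate; RT 20 min; Ex320/Em430; ΔFRET vs ADEP 5.8 microM, DMSO, no enzyme.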
KCNH2 3.1 block = blocks the human KCNH2 3.1 channel isoform | hit rate 0.95% among 340,000 | U2OS KCNH2 3.1, thallium flux FluxOr; hits give low values | activity change, % (tested at about 1.8 µM);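 active means maximum activity change below -70%; inconclusive means maximum activity change from -70% to -50%; inactive means maximum activity change above -50%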;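 further: thallium influx rate constant from kinetic fluorescence after stimulation buffer; on the % scale 0 is the no-effect control and ±100 the full control effect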
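U2OS cells transduced with KCNH2 3.1 mutant virus (1.77 x 10^8 /mL, 4 h), plated overnight at 37 C, loaded 45 min with FluxOr dye plus Red40 quencher. Thallium flux rate constant from kinetic reads after stimulation buffer, normalised to controls.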
LDHA block = LDHA (human) enzyme inhibition; P00338; purified LDHA, NADH/diaphorase-resazurin fluorescence; hits give low values; activity change, % (values are at about 110 or 230 µM); hit rate 0.15% among 480,000; in the data active means activity change below about -30%; inconclusive means mostly about -25% to -30%;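 further: plate controls were DMSO wells for no effect and wells without enzyme for full effect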
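Human LDH5 (2 nM) was incubated with 0.06 mM NADH and 0.2 mM pyruvate for 5 min at room temperature in Tris pH 7.4. Remaining NADH was coupled through diaphorase/resazurin, and resorufin fluorescence was read at 0 and 20 min.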
Active calls of the source: *; [ ] = remark or other dose.

Results for CCn1cc(S(=O)(=O)c2ccccc2)c(=O)c2cc(F)c(N3CCCCCC3)cc21 ?
ALOX12 inh: -1%; ClpP mod: 32µM*; LDHA block: -1

Results for CC(C)(C)c1cc(CN(CCO)CCO)cc(C(C)(C)C)c1O ?
BCR signal inh: -1%; KCNH2 WT inh: 5; ALOX12 inh: 16µM*; ClpP mod: -2%; KCNH2 3.1 block: 1; LDHA block: 17

What do the screens show for `Cn1nccc1CN1CCCC2(CC(c3cccc(C(F)(F)F)c3)=NO2)C1` (stereo not given)?
ALOX12 inh: 14%

Results for CC(C)C(=O)NCc1ccc(-c2nc3ccccc3s2)cc1 ?
ALOX12 inh: inconclusive; LDHA block: -9

What do the screens show for `CN(C)c1ccc(/C=N/NC(=O)CCC(=O)NCc2ccccc2)cc1`?
BCR signal inh: -5%; KCNH2 WT inh: -2; ALOX12 inh: 1%; ClpP mod: 10µM*; KCNH2 3.1 block: 8; LDHA block: 0

Results for COc1ccc(-c2cnc3c(NC=O)cc(-c4ccccc4OC)cn23)cc1OC ?
ALOX12 inh: 6.3µM*; ClpP mod: inconclusive; LDHA block: 3

How did c1csc(-c2nc(NCCCN3CCOCC3)c3ccccc3n2)c1 do in these assays?
BCR signal inh: inconclusive; KCNH2 WT inh: -7; ALOX12 inh: -9%; ClpP mod: 35µM*; KCNH2 3.1 block: -4; LDHA block: -5

What do the screens show for `Cc1ccc(C23CC4CC(CC(C(=O)NC(C)C)(C4)C2)C3)cc1`?
BCR signal inh: 2%; KCNH2 WT inh: 31; ALOX12 inh: -6%; ClpP mod: -1%; KCNH2 3.1 block: -6; LDHA block: -4

Results for N#Cc1ccc(Cn2c(CN3CCOCC3)nc3scc(-c4cccs4)c3c2=O)cc1 ?
ALOX12 inh: 1%; LDHA block: 1

How did O=C(Nc1ccccc1-c1nnc(SCc2ccccc2)o1)c1ccccc1 do in these assays?
BCR signal inh: inconclusive; KCNH2 WT inh: 6; ALOX12 inh: -1%; ClpP mod: 28µM*; KCNH2 3.1 block: -11; LDHA block: -6

How did FC(F)(F)c1cccc(/C=N/Nc2ccc(Cl)cc2)c1 do in these assays?
ALOX12 inh: 7.1µM*; LDHA block: 8

Results for Cc1cc(C)c(C#N)c(Sc2ccc3c(c2)OCCCO3)n1 ?
ALOX12 inh: -72%; LDHA block: -2

What do the screens show for `COc1ccc([C@H]2N[C@]3(CCCN(Cc4cccn4C)C3=O)[C@H]3C(=O)N(Cc4ccccc4)C(=O)[C@@H]23)cc1`?
KCNH2 WT inh: 3; ALOX12 inh: -27%; ClpP mod: -1%; KCNH2 3.1 block: -4; LDHA block: 2

How did O=C(CC(=O)c1ccccc1F)c1ccccc1F do in these assays?
ALOX12 inh: inconclusive; LDHA block: 9

Results for Cc1cc(-c2nnc(CCC(=O)NCC(C)c3ccccc3)o2)no1 (stereo not given) ?
BCR signal inh: inconclusive; KCNH2 WT inh: -4; ALOX12 inh: 0%; ClpP mod: -11%; LDHA block: -5

How did O=C(CSc1ccc(-c2ccco2)nn1)c1ccc(F)cc1 do in these assays?
BCR signal inh: 10%; KCNH2 WT inh: 13; ALOX12 inh: 28µM*; ClpP mod: 1%; KCNH2 3.1 block: -3; LDHA block: 6

Results for CCCn1c(=O)[nH]c(=O)c2c1nc(-c1ccc(OC(F)F)c(OC)c1)n2CCOC ?
BCR signal inh: inconclusive; KCNH2 WT inh: 5; ALOX12 inh: 0%; ClpP mod: 25µM*; KCNH2 3.1 block: -16; LDHA block: 14

What do the screens show for `CCCCCCCN1C2=NCCCN2c2ccccc21`?
BCR signal inh: inconclusive; KCNH2 WT inh: -14; ALOX12 inh: inconclusive; KCNH2 3.1 block: -80*; LDHA block: -5

What do the screens show for `CSc1ccccc1NC(=O)/C=C\C(=O)O`?
ALOX12 inh: inconclusive; LDHA block: -7

What do the screens show for `Cc1onc(-c2ccccc2)c1C(=O)NC(=S)NNC(=O)c1cc(-c2ccc(F)cc2)n[nH]1`?
BCR signal inh: inconclusive; KCNH2 WT inh: -7; ALOX12 inh: 45µM*; KCNH2 3.1 block: 2; LDHA block: -21

How did O=C(Nc1ccc(Br)cn1)c1cccc(-c2cc3ccccc3oc2=O)c1 do in these assays?
BCR signal inh: inconclusive; KCNH2 WT inh: -1; ALOX12 inh: -19%; ClpP mod: 14µM*; KCNH2 3.1 block: -22; LDHA block: -10

What do the screens show for `COc1ccc(NC(=S)N2CCC(C(=O)c3ccc(Cl)cc3)CC2)cc1`?
KCNH2 WT inh: -37; ALOX12 inh: 0%; ClpP mod: 1%; KCNH2 3.1 block: 16; LDHA block: -9

How did C=CCOC(=O)C1=C(C)N=C2SC=C(CC(=O)NCC3CC3)N2C1c1cccc(OC)c1OC (stereo not given) do in these assays?
ALOX12 inh: 16%

How did O=C(Cn1ccc2cc(Cl)ccc21)Nc1ccc2c(c1)OCCO2 do in these assays?
ALOX12 inh: inconclusive; LDHA block: 5

What do the screens show for `COc1ccc(N=C2C(=S)N(c3ccc(OC)cc3)C(=NS(=O)(=O)c3ccccc3)N2c2ccccc2)cc1`?
KCNH2 WT inh: -4; ALOX12 inh: inconclusive; ClpP mod: 28µM*; KCNH2 3.1 block: 30; LDHA block: 12

Results for Cc1ccc(NC(=O)CN2C(=O)N/C(=C/c3cccn3-c3ccc(C(=O)O)cc3)C2=O)cc1 ?
BCR signal inh: -6%; KCNH2 WT inh: 5; ALOX12 inh: inconclusive; ClpP mod: -6%; KCNH2 3.1 block: -13; LDHA block: -30*

How did COc1ccc(-c2nn(-c3ccccc3)cc2/C=N/NC(=O)c2cccc(S(=O)(=O)Nc3ccccc3OC)c2)cc1 do in these assays?
BCR signal inh: inconclusive; KCNH2 WT inh: 0; ALOX12 inh: -20%; ClpP mod: 18µM*; KCNH2 3.1 block: 6; LDHA block: 0

What do the screens show for `Cc1ccc(N2C(N)=C(C#N)C3(C(=O)Nc4ccc(C)cc43)C3=C2CC(C)(C)CC3=O)cc1` (stereo not given)?
ALOX12 inh: 10%; LDHA block: -8

What do the screens show for `Cc1noc2c(NCc3ccncc3)cc(-c3ccc(Cl)cc3)nc12`?
ALOX12 inh: -2%[176 µM]

Results for Cc1nc(-c2ccc(OC3CCN(C(=O)c4cc(C)n(C)n4)C3)cc2)no1 (stereo not given) ?
ALOX12 inh: 31%

What do the screens show for `CCN1C(=O)C2CC3(CCN(C(=O)c4ccc(C)s4)CC3)CN2C1=O` (stereo not given)?
ALOX12 inh: 25%

Results for CCOC(=O)c1ccc(NC(=S)NC(=O)C2CCCC2)cc1 ?
BCR signal inh: inconclusive; KCNH2 WT inh: 8; ALOX12 inh: 40µM*; ClpP mod: 2%; KCNH2 3.1 block: 13; LDHA block: -1
